Laboratory results from PubChem BioAssay (NCI).
Where “and” joins values, the source holds several entries; their conditions need not be identical. Identical values can stand only once. About 83,000 compounds went through this panel and 20% of them were active in at least one assay; those are over-represented in the sample as a whole.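 Negative percent growth values reflect cell death: -40 means 40% of the cells present at the start died, and -100 means all died.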 Calls of active or inactive are those of the source.

system: HL-60(TB) leukemia; test: NCI-60 one-dose screen, 48 h (100 = growth as untreated, 0 = no growth, -100 = all killed); conditions: 10 µM
Method: Growth inhibition of the HL-60(TB) human tumor cell line is measured as a screen for anti-cancer activity. Cells are grown in 96 well plates and exposed to the test compound for 48 hours. Compounds are tested at a single concentration, which is 10^-5 M for most compounds. The reported endpoint is percent growth (GI% or GIPRCNT), where numbers from 0 - 100% represent growth inhibition, and numbers from -100% - 0 represent cell death. For example, a value of 40 represents 60% growth inhibition. A value of 0 means no net growth occurred over the course of the experiment. A value of -40 indicates 40% of cells at the beginning of the experiment died by the end of the experiment. A value of -100 means all cells are dead at the end of the experiment.
NCI-60 Human Tumor Cell Lines Screen was performed using the standard one-dose NCI protocol, which is described in more detail at https://dtp.cancer.gov/discovery_development/nci-60/default.htm.
Compounds with GIPRCNT values below 10 were considered active. Activity score was based on GIPRCNT using the following formula: […]
Score is 0 for GIPRCNT values of 100 or above, 50 for GIPRCNT values of 0, and 100 for GIPRCNT values of -100.

Row | Compound | growth
1 | COC(=O)C1C(O)C(C)C(O)C(C)/C=C\C=C(C)C(=O)Nc2c(C)c(OC(C)=O)c3c(c2O)C(=O)C(C)=C2OCOC(=C23)C(C)=CC(C)(O)C(O)C(C)C1O (stereo not given) | 72.3% (inactive)
2 | CC(Cc1ccc2c(c1)OCO2)NN (stereo not given) | 81.8% (inactive)
3 | COc1cc2c(cc1OC)C13CCN4CC5=CCOC6CC(=O)N2C1C6C5CC43 (stereo not given) | 127% (inactive) and 80.1% (inactive)
4 | NNc1ccccc1 | 5.84% (active)
5 | ClCc1ccc2ccccc2n1 | 66.3% (inactive)
6 | O=C(CCl)Nc1ccc(Cl)cc1 | 66.3% (inactive)
7 | NC(=O)c1cc([N+](=O)[O-])c(Cl)c([N+](=O)[O-])c1Cl | -26.9% (active)
8 | COc1cc2c(c(OC)c1OC)-c1ccc(O)c(=O)cc1[C@@H](NC(C)=O)CC2 | 36% (inactive)
9 | O=[N+]([O-])/C=C/c1ccc(Cl)cc1[N+](=O)[O-] | 33.9% (inactive)
10 | COc1ccc(/C=C(\C)[N+](=O)[O-])cc1OC | -38.4% (active)
11 | [Cl][Hg][c]1ccc2ccccc2c1 | -20.3% (active)
12 | COc1cc(/C=C/[N+](=O)[O-])cc(Br)c1OC | 0.838% (active)
13 | O=C(CBr)Nc1ccccc1 | 96.1% (inactive)
14 | C[C@@H]1C[C@@H]([C@H](O)CC2CC(=O)NC(=O)C2)C(=O)[C@@H](C)C1 | -3.87% (active)
15 | C[CH2][Hg][S]c1ccccc1C(=O)O | -17.6% (active)
16 | CC(C)C1(NC(=O)C2CC3c4cccc5[nH]cc(c45)CC3N(C)C2)OC2(O)C3CCCN3C(=O)C(Cc3ccccc3)N2C1=O (stereo not given) | 73.9% (inactive)
17 | COC(C(=O)C(O)C(C)O)C1Cc2cc3cc(OC4CC(OC(C)=O)C(OC5CC(O)C(OC)C(C)O5)C(C)O4)cc(O)c3c(O)c2C(=O)C1OC1CC(OC2CC(OC3CC(C)(O)C(OC(=O)C(C)C)C(C)O3)C(O)C(C)O2)C(O)C(C)O1 (stereo not given) | -46.3% (active)
18 | CC1CCC2(OC1)OC1C(O)C3C4CCC5CC(OC6OC(CO)C(OC7OC(CO)C(O)C(OC8OCC(O)C(O)C8O)C7OC7OC(CO)C(O)C(OC8OC(CO)C(O)C(O)C8O)C7O)C(O)C6O)C(O)CC5(C)C4CCC3(C)C1C2C (stereo not given) | -17.1% (active)
19 | O=[N+]([O-])c1ccc(Br)c([N+](=O)[O-])c1 | 43% (inactive)
20 | CN(CCCl)c1ccc(/C=C/C2=[N+](C)c3ccccc3C2(C)C)cc1 | -29.5% (active)

Row | Compound | growth
21 | Oc1c(Cl)cc(Cl)c2ccccc12.[Cu+2] | 92% (inactive)
22 | O=[N+]([O-])/C=C/c1ccc([N+](=O)[O-])cc1 | 17.1% (inactive) and 55.2% (inactive)
23 | Cn1c(O)c(N=O)c(=O)n(C)c1=O | 96.6% (inactive) and 101% (inactive)
24 | COc1ccc2c(ccc3oc([N+](=O)[O-])cc32)c1 | -31.4% (active)
25 | O=[P+](O)c1ccccc1 | 106% (inactive)
26 | O=[N+]([O-])c1cc[n+]([O-])c2ccccc12 | -26.9% (active)
27 | COC1CC2C=C(C)/C=C/C=C/C(=O)NC(c3ccccc3)C/C=C/CCC(O)CC(=O)C2=C1O (stereo not given) | -5.27% (active)
28 | O=[N+]([O-])/C=C\c1ccc2c(c1)OCO2 | 106% (inactive)
29 | COc1cc(/C=C/[N+](=O)[O-])cc(OC)c1OC | -16.6% (active)
30 | CC(C)c1cc([N+](=O)[O-])cc([N+](=O)[O-])c1O | 62.2% (inactive)
31 | CC/C(=C/c1ccc(OC)cc1)[N+](=O)[O-] | -1.61% (active)
32 | COc1cc(/C=C\[N+](=O)[O-])ccc1O | 9.29% (active) and 48.1% (inactive)
33 | COC12c3c(C)cc(O)c4c(=O)occ(c34)C(=O)C1C13COC(=O)c4c(O)cc(C)c(c41)C(=O)C2C3OC(C)=O (stereo not given) | 100% (inactive)
34 | C/C(=C\c1ccc(Cl)c(Cl)c1)[N+](=O)[O-] | -26.5% (active) and 83.5% (inactive)
35 | CC(=O)[O][Hg][c]1c(C)c(C)cc(C)c1C | -13.1% (active)
36 | CS(=N)(=O)CCC(N)C(=O)O (stereo not given) | 127% (inactive)
37 | Cc1cc([N+](=O)[O-])c2ccccc2[n+]1[O-] | 41% (inactive) and -30.6% (active)
38 | COc1cc([N+](=O)[O-])c2ncccc2c1[N+](=O)[O-] | 65.5% (inactive)
39 | O=S(=O)(F)c1ccc(Cl)cc1 | 123% (inactive)
40 | COc1ccccc1/C=C/[N+](=O)[O-] | 6.74% (active)
